High-throughput results from PubChem.
rCAG binder = binds r(CAG) RNA repeats | inhibition, % at 3 µM | r(CAG) RNA repeat, TO-PRO-1 dye displacement fluorescence | actives 1.3% (n = 370,000) | AID 651821;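 active = inhibition above the plate cutoff, the mean of all test compounds on that plate plus 3 SD, cut at about 35% in these data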;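 also: 0% = DMSO alone and 100% = 100 µM mitoxantrone as full dye displacement; higher means more dye released from RNA so lower well fluorescence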
LEDGF integ inh = blocks HIV-1 LEDGF/p75-dependent DNA integration; TR-FRET IN-LEDGF/p75 DNA integration, Eu/Cy5; inhibition, % at 3.7 µM; actives 0.64% (n = 370,000); AID 743269;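 active = inhibition above the screen-wide mean plus 3 SD, cut at about 13% in these data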;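 also: signal is the Cy5 over europium emission ratio at 671 and 618 nm; 0% = plate median of compound wells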
DNMT1 inh = DNMT1 (human) enzyme inhibition; P26358; DNMT1 molecular beacon, Hinp1I cleavage, fluorescence; inhibition (reported as % activation of signal), % at 10 µM; actives 0.83% (n = 360,000); AID 588458; in the data active = inhibition above about 50%
UHRF1 MBD2 ctr = blocks human UHRF1 binding to methylated DNA | UHRF1 binding to methylated oligo, TR-FRET | inhibition, % at 4.4 µM | Q96T88 | actives 0.75% (n = 370,000); in the data active = inhibition above about 21%;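 also: UHRF1 SRA domain binding a hemimethylated CpG hairpin DNA probe; 0% = median of test compound wells and 100% = reference inhibitor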
PG9 Ab binder = small molecules binding HIV-1 gp120 antibody PG9. TR-FRET gp120-PG9 antibody binding. inhibition, % at 6.7 µM. actives 0.43% (n = 360,000). AID 624416; in the data active = inhibition above about 8.5%
MBD2 DNA inh = MBD2-methylated oligo binding inhibition; actives 0.31% (n = 370,000); Q9UBB5; inhibition, % at 4.4 µM; TR-FRET, MBD2 binding to methylated oligonucleotide; in the data active = inhibition above about 13%
Target sequence (Q9UBB5 whole entry, looked up): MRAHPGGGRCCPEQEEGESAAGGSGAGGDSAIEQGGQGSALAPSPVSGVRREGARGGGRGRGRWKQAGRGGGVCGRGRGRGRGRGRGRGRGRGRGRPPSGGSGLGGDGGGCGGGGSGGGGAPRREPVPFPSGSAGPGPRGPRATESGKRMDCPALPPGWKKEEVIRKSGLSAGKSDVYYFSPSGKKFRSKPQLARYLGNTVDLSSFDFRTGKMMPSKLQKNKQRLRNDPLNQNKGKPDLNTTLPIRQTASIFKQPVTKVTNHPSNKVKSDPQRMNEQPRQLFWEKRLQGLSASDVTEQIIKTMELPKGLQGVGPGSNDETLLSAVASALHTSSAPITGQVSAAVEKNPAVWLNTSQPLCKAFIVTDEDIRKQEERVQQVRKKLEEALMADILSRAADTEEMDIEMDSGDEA
The depositor's hits bear a star; i = inactive; . = not tested or not shown. Sampled rows, rich in hits. Any-hit rate of the full collection: about 3.5%.

SMILES | rCAG binder | LEDGF integ inh | DNMT1 inh | UHRF1 MBD2 ctr | PG9 Ab binder | MBD2 DNA inh
Cc1ccc(Cl)cc1NC(=S)N(Cc1ccccc1)Cc1cccnc1 | 1 | -7 | -2 | 25* | 0 | 9
O=C(OCC(=O)N1CCN(C(=O)c2ccco2)CC1)c1cc(-c2ccco2)nc2ccccc12 | . | . | 97* | . | . | .
Cc1ccc(NS(=O)(=O)c2ccc(-c3cnc(C4CC4)o3)cc2)cc1 | 5 | -2 | 1 | 1 | 1 | -4
CCn1c(SC(C)C(=O)O)nc2sc3c(c2c1=O)CCC3 (stereo not given) | 20 | 11 | 90* | 28* | -3 | 10
O=C(C(=O)N1CCC(CNC(=O)c2cccnc2Cl)CC1)c1cc2ccccc2o1 | 1 | 5 | . | 8 | 1 | 7
COc1ccc(Nc2nnc(-c3ccncc3)s2)cc1Cl | 0 | -3 | 69* | 4 | -2 | 4
CC(C)NC(=O)CN1CCN(C(c2cc3ccccc3o2)c2nnnn2C(C)(C)C)CC1 (stereo not given) | 1 | -4 | . | -1 | -2 | -3
Cc1ccc(-n2c(C)cc(/C=C3\SC(=O)NC3=O)c2C)cc1 | 12 | -3 | -1 | 3 | 1 | 1
Cc1cccc(/C=N/n2c(-c3cc(-c4ccccc4)n[nH]3)n[nH]c2=S)c1 | 23 | -4 | 6 | -2 | 0 | 2
CN(C)c1ccc(N=c2sc3ccccc3n2C)cc1 | 0 | -4 | -7 | 0 | 1 | -1
COC(=O)c1ccc(N2CCOCC2)c(NC(=O)Nc2cccc(OC)c2)c1 | 2 | -5 | -4 | 24* | 0 | -4
CN1CCN(C2CN(Cc3cn(Cc4ccc(F)cc4)nn3)S(=O)(=O)C2)CC1 (stereo not given) | 0 | 0 | . | 21* | 0 | 7
COc1ccc(C(=O)COC(=O)CCN2C(=O)C3CC=CCC3C2=O)c(OC)c1 (stereo not given) | 2 | -1 | -1 | 2 | 2 | -3
CCOc1ccc(/C=C2/SC(=S)N(C(C(=O)O)c3ccccc3)C2=O)cc1OCC (stereo not given) | 11 | 5 | 4 | -7 | -4 | -2
CCCCC1=CC2=C(c3ccco3)C(=O)C(C)(OC(=O)c3ccc(OC)cc3)C(=O)C2=CN1CCN1CCOCC1 (stereo not given) | . | . | -15 | . | . | .
CCCCCCSC1=C(C#N)C(=O)NC2(CCCCC2)S1 | 70* | 12 | -4 | 3 | 1 | -3
Cc1cc(NC(=O)CSCC(=O)Nc2cc(Cl)ccc2N2CCN(C)CC2)no1 | 0 | -4 | 3 | 28* | 1 | 0
Cc1ccc(N(C)S(=O)(=O)c2ccc(-c3cnc(C4CC4)o3)cc2)cc1 | -1 | 1 | 0 | 23* | -1 | 5
O=C(c1ccncc1)N1CC[C@H]2[C@H](CCCN2Cc2ccccc2)C1 | -1 | 1 | . | -2 | . | 0
COc1cccc(/C=C2\SC(=S)N(CC(=O)N(C)C3CCS(=O)(=O)C3)C2=O)c1 (stereo not given) | 1 | 2 | -2 | 23* | -1 | 9
CCOC(=O)c1sc(Nc2ccccc2Cl)nc1C | -2 | 6 | 18 | 27* | 0 | 5
COc1ccccc1-c1nc(SCC(=O)N2CCC(C(N)=O)CC2)n[nH]1 | 0 | 2 | 3 | 7 | -2 | 0
O=C(NCC1CCCO1)C1CCN(C2CCN(CCCC3CCCC3)CC2)CC1 (stereo not given) | -7 | -5 | 1 | 23* | -1 | 8
CCCc1nc2c(C)cc(Br)cn2c1Cc1ccccc1OC | 8 | 0 | . | 22* | 2 | 9
Cc1sc2nc(COC(=O)c3ccc(O)cc3)[nH]c(=O)c2c1C | 8 | 1 | -3 | -2 | 0 | 3
SMILES | rCAG binder | LEDGF integ inh | DNMT1 inh | UHRF1 MBD2 ctr | PG9 Ab binder | MBD2 DNA inh
CCOc1cc(CNCc2ccc3c(c2)OCO3)ccc1OC | -1 | -5 | -3 | 3 | -1 | -3
C=CCCC(=O)N1C[C@H]2CON(C)[C@H]2C[C@H]1c1ccccc1Br | 0 | -1 | -5 | 1 | 2 | 2
COCC(=O)N1CCC(n2nccc2NC(=O)CCOc2ccccc2)CC1 | 0 | 5 | 1 | 1 | -2 | -2
C[C@H]1CN([C@@H](C)CO)C(=O)c2cc(C#CCC3CCCC3)cnc2O[C@@H]1CN(C)C(=O)CC1CC1 | 3 | 3 | 11 | 22* | 0 | 5
COc1ccc(S(=O)(=O)N(C)C2(C)CCS(=O)(=O)C2)cc1OC (stereo not given) | 1 | -2 | -1 | -1 | 1 | 1
CCOC(=O)CC[C@H]1CC[C@]2(CCCN(S(=O)(=O)C3CCCCC3)C2)O1 | -1 | 4 | . | 42* | . | -3
CC1(C)Cc2nc3sc4c(=O)n(CC(=O)NCc5ccccc5)cnc4c3cc2CO1 | 4 | 4 | 4 | -3 | 50* | -1
Cc1oc2cc([N+](=O)[O-])c(O)c([N+](=O)[O-])c2c1C(=O)c1ccc(Cl)cc1 | 36* | 10 | 24 | -6 | -1 | -10
CCOC(=O)c1cc2c(ccc3ccccc32)oc1=O | 6 | -3 | 3 | 29* | 3 | -5
Cc1cc(C)nc(Nc2nc(C(N)Cc3ccccc3)cs2)n1 (stereo not given) | 12 | 5 | 0 | -1 | -4 | -1
O=C([C@@H]1C[C@H]1c1ccccc1)N1CCC(Oc2cccnc2)CC1 | -3 | 4 | . | 0 | . | -1
COC(=O)c1ccc(C(=O)O)nc1 | 0 | 6 | 6 | 22* | -4 | 0
CCCCCCCCN1C(=O)[C@@H](CC(=O)NCCCN2CCCC2=O)C[C@@]2(C(=O)OC)C1=C[C@H](C(C)(C)C)O[C@@H]2C | 4 | 4 | . | 35* | -1 | -1
CC(=O)C[C@H]1SC[C@@H](C(C)C)N1S(=O)(=O)c1ccc(C)cc1 | 0 | 1 | . | 1 | -1 | -6
CN(C)S(=O)(=O)c1cccc(NC(=O)COC(=O)/C=C/c2ccc(Br)o2)c1 | 11 | 0 | 12 | 0 | -1 | 1
COC(=O)[C@H](CC(C)C)N(Cc1cn(Cc2ccc(C)cc2)nn1)S(=O)(=O)c1ccc(F)cc1Br | 0 | 0 | . | 17 | . | 12
CCOC(=O)c1cc(-c2ccccc2C)n(CC2CC(c3ccc(OC)cc3)=NO2)n1 (stereo not given) | -8 | 1 | -7 | 3 | -1 | -4
O=C(Nc1ccc(Cl)c(S(=O)(=O)N2CCOCC2)c1)c1ccncc1 | 6 | -1 | -5 | -2 | -2 | -3
CCOC(=O)C1(CCOC)CCN(Cc2cnc(-c3cccc(C)c3)nc2)CC1 | -7 | 5 | -2 | 0 | 0 | 5
CN(CC(=O)Nc1ccc(F)c(F)c1F)C(=O)c1ccc(=O)[nH]c1 | -2 | 0 | -1 | -1 | 4 | -3
O=C1[C@@H](Oc2ccccc2)[C@@H](c2ccccc2)N1c1ccccc1 | 2 | 1 | 16 | 22* | 0 | 11
CN1CCN(c2ccc(S(=O)(=O)N3CCOCC3)cc2NC(=O)CC(C)(C)C)CC1 | 3 | 0 | 2 | 61* | 1 | 1
Cc1cc(C(=O)O)ccc1-c1ccc(/C=C2\SC(=O)N(CC(=O)Nc3ccc4c(c3)OCO4)C2=O)o1 | 11 | -2 | 101* | 24* | -2 | 6
